# Assay results as given in PubChem BioAssay AID463173 (ICCB-Longwood Screening Facility, Harvard Medical School, 2010).
# About 4,300 (8.3%) of roughly 52,000 compounds were called active. Cut-off read from the data, not from the text of the source: active = survival mostly below about 52% (no sharp cut-off); inactive = mostly above about 56%. The entries come from a sample that favours actives as a whole.
# System: DeltatarO mutant
# Experiment: growth inhibition of S. aureus wild type versus tarO mutant, primary screen, teichoic acid synthesis inhibitors, RN4220, OD600 (AID 463173)
# Conditions: OD600, 18 h, hits give low values, screened at 18.75 µg/mL (by protocol)
row,SMILES,survival
1,Cc1ccccc1-c1noc(-c2ccc(N3CCC(C)CC3)c([N+](=O)[O-])c2)n1,55% (inactive)
2,CNS(=O)(=O)c1cn(CC(=O)Nc2ccc(F)cc2F)cc1S(=O)(=O)NC,0% (active)
3,Cc1cccc(C)c1NC(=O)CN1C(=O)c2ccccc2Sc2ncccc21,88% (inactive)
4,COc1ccc(C)cc1NC(=O)N1CCCn2nc(C)cc21,73% (inactive)
5,Cc1ccc(N2CC(c3nc4ccccc4n3CCC3CCCCC3)CC2=O)cc1 (configuration not stated),64% (inactive)
6,COc1ccc(CNc2nc(-c3ccc(Cl)cc3)nn2C(=O)c2ccccc2)cc1,36% (active)
7,CCOc1ccc(CNC(=O)CSc2nnc(C)c3c(C)n(-c4ccccc4)nc23)cc1,82% (inactive)
8,COc1ccc(CCC(=O)NCc2ccc3c(c2)CCN3C(=O)c2ccc(Cl)cc2)cc1,89% (inactive)
9,CCCCS(=O)(=O)c1oc(-c2ccc(F)cc2)nc1S(=O)(=O)c1ccc(C)cc1,30% (active)
10,Cc1ccccc1Nc1c(-c2c(F)cccc2Cl)nc2ccc(Br)cn12,69% (inactive)
11,CCOc1ccc(CNC(=O)c2cccc(NC(=O)N3CCSc4ncccc43)c2)cc1OC,92% (inactive)
12,COc1ccc(N(Cc2cc3cccc(C)c3[nH]c2=O)C(=O)c2cccc(Cl)c2)cc1,67% (inactive)
13,CC1CCc2onc(C(=O)N3CCN(c4cccc(Cl)c4)CC3)c2C1 (configuration not stated),69% (inactive)
14,Cc1ccc2ncc(C(=O)Nc3cccc(C(F)(F)F)c3)c(=O)n2c1,122% (inactive)
15,Cc1ccc(C=N/C(=N\NC(=O)c2ccccc2)c2ccccc2)o1,94% (inactive)
16,COc1ccc(OC)c(NC(=O)CCCc2nnc3n(C(C)C)c(=O)c4sccc4n23)c1,74% (inactive)
17,O=c1oc2ccc3ccccc3c2cc1-c1nnc(Nc2ccccc2)s1,84% (inactive)
18,Fc1ccc(Nc2c(-c3c[nH]c4ccccc34)nc3ccccn23)cc1,70% (inactive)
19,CCN(CC)CCCNC(=O)CSc1c2c(nc3cc(Cl)ccc13)CCCC2,109% (inactive)
20,Cc1ccc(C)c2c(N)c3c(nc12)CCCCC3,96% (inactive)
21,COc1ccccc1NC(=O)CSc1nnc(-c2nonc2NC(C)=O)n1-c1ccccc1,63% (inactive)
22,O=C(CCCn1c(=O)c2ccccc2n(Cc2cccc(F)c2)c1=O)NCc1ccccc1Cl,74% (inactive)
23,COc1ccc(N2CCN(CCCNC(=O)C3COc4ccccc4C3)CC2)cc1 (configuration not stated),131% (inactive)

row,SMILES,survival
1,O=C(NCc1ccccc1)c1cccn1-c1nnc(N2CCCC2)s1,55% (inactive)
2,COc1ccccc1NC(=O)CN1C(=O)CC(c2ccc(C)c(C)c2)=Nc2ccccc21,84% (inactive)
3,COc1ccc(C2C(=O)N(C3CCC(C)CC3)CC(=O)N2Cc2ccc(C)cc2)cc1OC (configuration not stated),86% (inactive)
4,CCOC(=O)C1CCCN(C(=O)c2ccc3c(c2)N(Cc2ccccc2)C(=O)c2ccccc2S3=O)C1 (configuration not stated),120% (inactive)
5,CCOc1ccccc1NS(=O)(=O)c1c(C(=O)OC)sc2cccc(F)c12,20% (active)
6,CCS(=O)(=O)N1CCc2cc(C(=O)Nc3cc(Cl)ccc3C)ccc21,72% (inactive)
7,CCOc1ccc(-c2cc(C(=O)OC)on2)cc1,55% (inactive)
8,COc1ccc(OC)c(S(=O)(=O)NCCc2csc3nc(-c4ccccc4)nn23)c1,-1% (active)
9,Cc1ccc(O)c(NC(=O)COCc2cc(-c3ccco3)on2)c1,95% (inactive)
10,CCOC(=O)c1cccc(Nc2cc(C)nc(C)n2)c1,65% (inactive)
11,CCCCOC(=O)c1ccc(Nc2nnc(-n3nc(C)cc3C)c3ccccc23)cc1,98% (inactive)
12,Cc1c(Cl)cccc1-c1ccc(C(=O)Nc2ccc3oc(-c4cccnc4)nc3c2)o1,55% (inactive)
13,Cc1cc(C)n(-c2nc3ccccc3nc2Nc2ccc(Cl)c(Cl)c2)n1,0% (active)
14,CCCn1c(=NC(=O)c2c(-c3c(F)cccc3Cl)noc2C)c(C(=O)OCC)cc2c(=O)n3ccccc3nc21,164% (inactive)
15,COC(=O)c1ccc(Oc2nc3c(c(=O)n(C)c(=O)n3C)n2C(C)C)cc1,85% (inactive)
16,Cc1ccc(OCCn2cc(C(=O)C3CCCCC3)c3ccccc32)cc1,3% (active)
17,CCOc1ccc(NC(=O)CC2C(=O)OCCN2CC)cc1 (configuration not stated),56% (inactive)
18,Cc1nn(-c2ccccc2)c2c1N(CCCC(=O)NCc1ccccc1)C(=O)CS2,99% (inactive)
19,Cc1cccc(Cn2c(-c3ccccc3)nc3ccccc32)c1,-2% (active)
20,COc1ccc(Cl)cc1NC(=O)COC(=O)CC(C)(C)CC1=NS(=O)(=O)c2ccccc2N1,70% (inactive)
21,Cc1ccc(-c2nc3c(c(SCC(=O)Nc4ccccc4Cl)n2)Cc2c(CO)cnc(C)c2O3)cc1,46% (active)
22,Cc1ccc(C)c(N2CCN(Cc3csc(C)c3C)CC2)c1,77% (inactive)
23,O=S(=O)(c1ccccc1)N1CCC(O)(c2ccccc2)C2CCCCC21 (configuration not stated),73% (inactive)

row,SMILES,survival
1,Fc1cccc(CSc2ccc(-c3cccs3)nn2)c1,94% (inactive)
2,Cc1ccc(C)c(NC(=O)C(Cc2ccccc2)n2cccc2)c1 (configuration not stated),107% (inactive)
3,Cc1nn(-c2ccccc2)c2sc(C(=O)Nc3cccc(Br)c3)cc12,30% (active)
4,CCOc1cccc(C2c3c(oc4ccccc4c3=O)C(=O)N2c2nc(C)c(C(=O)OC)s2)c1 (configuration not stated),51% (inactive)
5,CCn1c(=O)c2cc(C(=O)N3CCN(c4cccc(OC)c4)CC3)sc2c2ccccc21,53% (active)
6,Cc1ccc(Nc2nc(N)nc(CSc3nccn3C)n2)cc1,93% (inactive)
7,CCCCn1c(C)nc2ccccc21,104% (inactive)
8,Cc1nc(-c2ccccc2)cc(=O)[nH]1,109% (inactive)
9,Cc1ccc2c(c1)NC(=O)C(CC(=O)Nc1ccccc1Cl)O2 (configuration not stated),77% (inactive)
10,Cc1ccc(NC(=O)CSc2nnc(C)s2)c(C)c1,67% (inactive)
11,Cc1ccccc1CNCCSc1nnnn1C,84% (inactive)
12,COc1ccc(NC(=O)c2sc3nc(-c4ccc(OC)cc4)cc(C(F)(F)F)c3c2N)cc1,56% (inactive)
13,OCc1nc2ccccc2n1Cc1c(F)cccc1Cl,99% (inactive)
14,Cc1ccc(-n2ncc(C(=O)NCCCN3CCN(C)CC3)c2C2CCN(C(=O)OC(C)(C)C)CC2)c(C)c1,105% (inactive)
15,Cc1noc(Cn2c(=O)c3cc4c(cc3n(CC(=O)Nc3ccccc3F)c2=O)OCO4)n1,77% (inactive)
16,O=C(Nc1c(C(=O)Nc2cccc(F)c2)oc2ccccc12)c1cc2ccccc2o1,35% (active)
17,Cc1csc2nc(-c3cccc(NC(=O)C(C)C)c3)cn12,73% (inactive)
18,COC(=O)c1cc2oc3ccccc3c2n1Cc1ccccc1Cl,72% (inactive)
19,CC(C)C(=O)Nc1nnc2n1CCS2,101% (inactive)
20,COc1cc2c(cc1NC(=O)C(C)Oc1ccc(Cl)cc1Cl)oc1ccccc12 (configuration not stated),38% (active)
21,Cc1ccc(CNS(=O)(=O)c2ccc(F)c(C(=O)Nc3ccc(C)c(F)c3)c2)cc1,46% (active)
22,O=C(Nc1ccc(-c2nc3cc(NC(=O)c4ccc(F)cc4)ccc3o2)cc1)c1ccc(F)cc1,75% (inactive)
23,Cc1ccc2c(=O)cc(C(=O)Nc3nc4ccc(Cl)cc4s3)oc2c1C,39% (active)

row,SMILES,survival
1,COc1ccc(NC(=O)c2cn(-c3ccccc3)nc2-c2ccc(C)cc2)cc1,63% (inactive)
2,CC1CCN(C(=O)c2cnn(-c3ccc(Cl)cc3)c2C2CCN(C(=O)OC(C)(C)C)CC2)CC1,76% (inactive)
3,CCOC(=O)c1ccccc1NC(=O)CSc1cc(C)[nH]c(=O)n1,88% (inactive)
4,CCCN(C(=O)Nc1cn(CC(C)C)c(=O)c2ccccc12)c1ccc(F)cc1,82% (inactive)
5,CCOc1ccc(NC(=O)Cn2c(=O)n(Cc3ccc(C(=O)NCc4ccc(C)cc4)cc3)c(=O)c3ccccc32)cc1,75% (inactive)
6,COc1ccc(-c2cc3nc(C)c(CCC(=O)Nc4cccc(C(F)(F)F)c4)c(C)n3n2)c(OC)c1,92% (inactive)
7,Fc1ccc(Nc2nc(SCc3cccc(Cl)c3)nc3ccccc23)cc1,70% (inactive)
8,CCCn1c(NCc2ccccc2F)nc2ccccc21,90% (inactive)
9,CC(=O)Nc1nonc1-c1nnc(SCC(=O)Nc2ccccc2Cl)n1C,50% (inactive)
10,CN(Cc1ccccc1)S(=O)(=O)c1ccc(F)c(C(=O)Nc2cc(Cl)cc(Cl)c2)c1,87% (inactive)
11,CC(C)c1ccc(C2=CC(c3ccc(C(C)C)cc3)n3nnnc3N2)cc1 (configuration not stated),67% (inactive)
12,COc1ccc(CCN2C(=O)CN(C3CCCCCC3)C(=O)C2c2ccc(Cl)cc2)cc1OC (configuration not stated),81% (inactive)
13,CN1CCC(OC(=O)c2ccc(Cl)cc2Cl)CC1,101% (inactive)
14,Cc1ccc(CCNc2nc3c(S(=O)(=O)c4ccccc4)nnn3c3ccsc23)cc1,62% (active)
15,CCOc1ccc(-c2nn(CC(=O)NC3CCCC3)c3c2cnc2ccc(F)cc23)cc1,144% (inactive)
16,COc1cccc(NC(=O)CSc2nnc(-c3cccs3)o2)c1,52% (inactive)
17,CCOc1ccc(C(=O)N2CC(=O)Nc3ccc(F)cc3C2c2ccc(F)cc2)cc1 (configuration not stated),148% (inactive)
18,O=C(NC12CCC(O)C(SC1)/C2=N/O)c1ccccc1 (configuration not stated),98% (inactive)
19,O=C1CN(C(=O)c2ccc(Cl)cc2Cl)C(c2ccc(F)cc2)c2cc(F)ccc2N1 (configuration not stated),65% (inactive)
20,CC(=O)Nc1nonc1-c1nnc(SCC(=O)Nc2cc(C)cc(C)c2)n1-c1ccccc1,50% (inactive)
21,Cc1nnc(SCc2ccc(Cl)cc2)c2cc3occc3n12,28% (active)
22,Cc1ccc(Cl)cc1NC(=O)CCC(=O)N1CC(C)Sc2ccccc21 (configuration not stated),44% (active)
23,O=C(NCc1cccnc1)c1nn(-c2ccc(F)cc2)nc1CO,111% (inactive)
